Compound activity deposited in PubChem by National Center for Advancing Translational Sciences (NCATS).
Most compounds without a hit are left out; they make up all but 19% or so of the library.
HT1080 IDH1KD tx: HT-1080 IDH1 knockdown cell toxicity (counter line); hit rate 2% among 360,000; Potency, µM (top dose mostly 46.1 µM), for the others: top-dose activity, negative = toxicity, actives largely listed as cytotoxic; HT-1080 IDH1 knockdown viability, ATP luminescence, 48 h; AID 686971;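 further: 0% = DMSO wells and -100% = cell-free medium wells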
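Assay cells: HT-1080 with IDH1 knockdown, 750 per well, RPMI/5% FBS. Exposure: 48 h at 37 °C following 2 h pre-incubation. Read: CellTiter-Glo luminescence; fitted concentration-response, curve class assigned.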
KB-V1 cytotox: KB-V1 MDR subline cytotoxicity; KB-V1 MDR cells viability, CellTiter-Glo, 72 h; Potency, µM (doses to about 46.1 µM), usual class: cytotoxic; hit rate 3.4% among 400,000; AID 1347076; further: nearly all actives have a fitted effect of over 60% in size
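KB-V1 MDR subline cells in DMEM (phenol-red free, 10% FBS) exposed to compounds in qHTS concentration series for 72 h at 37 degrees C. Viability read by CellTiter-Glo luminescence; concentration-effect curves fitted after normalization and correction.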
HT1080NT lethal: kills 2HG-producing HT-1080-NT fibrosarcoma cells. HT-1080-NT fibrosarcoma viability, CellTiter-Glo ATP luminescence, 48 h. Potency, µM (highest dose often 46.1 µM), without a hit: top-dose activity, negative = less viability, most hits filed as cytotoxic. hit rate 1.6% among 360,000;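 further: NT is the 2HG producing partner of a matched IDH1 knockdown line; 0% = DMSO-treated cells and -100% = media-only wells without cells; nearly all actives have a fitted effect of over 55% in size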
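HT-1080-NT; 750 cells/well; 5% FBS RPMI; 48 h compound, 37 degrees C; CellTiter-Glo luminescence; curve fitting and curve-class assignment.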
KB-3-1 cytotox: KB-3-1 parental cell cytotoxicity; KB-3-1 viability, CellTiter-Glo ATP luminescence, 72 h; Potency, µM (highest dose often 46.1 µM), hits mostly cytotoxic; hit rate 1.4% among 400,000; AID 1347075; further: nearly all actives have a fitted effect of over 60% in size
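Parental KB-3-1 adenocarcinoma cells in phenol-red-free DMEM with 10% FBS were pin-treated with compounds at several concentrations, incubated 72 h at 37 °C, and viability read by CellTiter-Glo luminescence; concentration-effect curves were fitted after normalization.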
DT40 TDP1 no CPT: qHTS for Inhibitors of human tyrosyl-DNA phosphodiesterase 1 (TDP1): qHTS in cells in absence of CPT; DT40 Tdp1-/- hTDP1 cells, no CPT, ATP luminescence, 48 h; Potency, µM (top dose mostly 46.2 µM), for the others: at the highest dose activity change, negative = growth inhibition, usual class: inhibitors; hit rate 15% among 420,000; AID 686978, 2013; further: nearly all actives have a fitted effect of over 55% in size
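No-CPT arm: Tdp1-/-;hTDP1 DT40 cells (400/well) plus compounds, incubated ≥48 hr at 37 °C. Readout CellTiter-Glo luminescence.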
TDP1 cell CPT: DT40-hTDP1 cell growth loss with CPT | chicken DT40 Tdp1-/-;hTDP1 cells + 20 nM CPT, ATP luminescence, 48 h | Potency, µM (titrated, usually from 46.2 µM), for the others: at the highest dose activity change, negative = growth inhibition, actives largely listed as inhibitors | hit rate 12% among 420,000; further: nearly all actives have a fitted effect of over 55% in size
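Cell growth measured by CellTiter-Glo luminescence after a minimum 48 h, 37 C compound exposure with 20 nM CPT in Tdp1-knockout DT40 cells stably expressing hTDP1, seeded 400/well; qHTS titration format.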
An asterisk follows results filed as active; i = inactive; ? = inconclusive; · = no result given; [ ] = another dose, or the depositor's remark. The call rests on the fitted dose curve; in most records, active means well fitted curve in the direction sought with a large enough effect; inconclusive means small, poorly fitted or top-dose-only effect, or another doubt; inactive means no such curve, though single readings can be large; an effect the other way counts as inactive or inconclusive. Unless noted, on the % scale 0 is the no-effect control and ±100 the full control effect; potency means the concentration at half of the fitted maximal effect.

SMILES | HT1080 IDH1KD tx | KB-V1 cytotox | HT1080NT lethal | KB-3-1 cytotox | DT40 TDP1 no CPT | TDP1 cell CPT
COc1ccccc1CNC(=O)/C(C#N)=C/c1ccc(OC)c(OC)c1OC | 4.2% | i | -0.8% | i | -12.9% | -12.3%
COCCOC(=O)C1=C(C)Nc2ncnn2C1c1ccccc1 (stereo not drawn) | -1.3% | i | ? | i | -4.9% | -14.6%
CCCCCCCCOC(=O)CCn1[nH]c(=O)c2ccccc2c1=O | 4.1% | i | 5.5% | i | -10.1% | -17.8%
COCCNC(=O)CCN1N=C(c2ccccc2)CCC1=O | 7.6% | i | 16.4% | i | -4.5% | 5.9%
COc1ccc(C(=O)CC(SCC(NC(C)=O)C(=O)O)c2ccc(Cl)cc2)cc1OC (stereo not drawn) | 10.8% | 13µM* | -0.3% | i | ? | 14.6µM*
CC(CN1CCCC1)OC(=O)c1ccc(Cl)cc1 (stereo not drawn) | 0.0% | i | -2.2% | i | -1.5% | 3.8%
COC(=O)c1ccccc1NC(=O)c1ccc(-c2ccc(Br)cc2)o1 | -1.1%[9.24 µM] | i | 17.5% | i | 1.64µM* | -10.7%
Clc1ccccc1OCCn1cnc2ccccc21 | 3.2% | 20.6µM* | 9.0% | i | -22.3% | -18.0%
Cc1ccc2nc(N3CCN(C(=O)c4ccccc4F)CC3)c(C#N)cc2c1 | 2.9% | i | 10.8% | i | ? | ?
O=C(c1ccc2c(=O)n(C3CCCC3)c(=S)[nH]c2c1)N1CCCCCC1 | -0.1% | 7.31µM* | -10.3% | ? | 13µM* | 14.6µM*
CC(NC(=O)c1cc(-c2ccc3c(c2)OCO3)nc2ccccc12)C(C)(C)C (stereo not drawn) | -4.7% | 16.4µM* | -1.8% | i | ? | ?
Cn1ccnc1SCC(=O)Nc1ccc(Br)cc1C(F)(F)F | 5.7% | · | -1.5% | · | -18.1% | -15.6%
CCN(C(=O)Cn1cc(C(=O)c2ccc(F)cc2)c(=O)c2ccc(C)nc21)c1cccc(C)c1 | · | i | · | i | ? | 16.4µM*
CCOc1cccc(C=Nc2cc(C)cc(C)c2O)c1O | -3.8% | i | -8.6% | i | ? | 14.6µM*
Cc1ccc(OCCCCn2cnc3ccccc32)c(C)c1 | -24.2% | ? | -8.5% | i | 8.2µM* | 13µM*
COc1ccc(C2=CC(=O)C[C@H](c3ccc(OC)c(OC)c3)C2)cc1 | -1.0% | i | -0.5% | i | 18.4µM* | 13µM*
CC(=O)c1sc(NC(=O)CCN2C(=O)c3ccccc3C2=O)nc1C | 2.7% | i | 3.6% | i | 7.2% | 2.6%
CN(C)C(=O)CCc1nc(-c2ccc(C(C)(C)C)cc2)no1 | -6.3% | ? | -7.2% | i | 20.6µM* | 16.4µM*
CCn1c(CNC(=O)c2cccc(C)c2)nnc1SCC(=O)NC1=NCCS1 | 11.1% | i | -1.3% | i | ? | 1.8%
c1coc(-c2nnc(-c3ccco3)nn2)c1 | 0.0% | i | -5.1% | i | 11.6µM* | 5.8µM*
CCOC(=O)C1CCN(C2CC(=O)N(c3cccc(Cl)c3)C2=O)CC1 (stereo not drawn) | 0.0% | i | 2.6% | i | -4.1% | 0.3%
